TWEAK-Fn14 inh: blocks TWEAK-Fn14 interaction in a reporter cell assay; TWEAK-stimulated Fn14 reporter cells, luciferase luminescence, 8 h; inhibition, % at 10 µM; actives 2% (n = 360,000); AID 1159606; in the data active = inhibition above about 50%
C8 TRAIL sens: sensitizes caspase-8 expressing cells to TRAIL. NB7+C8 cells + TRAIL, ATPlite viability luminescence. inhibition (viability loss, TRAIL sensitization), % at 10 µM. actives 1% (n = 360,000);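 active = compounds causing at least 50% loss of cell viability in the single-dose screen, relative to plate controls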
HSP90 inh: HSP90 refolding inhibition in rabbit reticulocyte lysate. inhibition, % at 5.6 µM. luciferase refolding luminescence, 3 h. actives 0.91% (n = 290,000);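 active = inhibition above the screen-wide mean plus 3 SD, computed separately per campaign, cut at about 16% in these data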;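 also: 0% = DMSO wells and 100% = 60 µM geldanamycin wells; inhibitors lower the luminescence because luciferase stays unfolded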
HIF-2a inh: blocks HIF-2a reporter activity; actives 0.72% (n = 360,000); AID 624352; 786-0 RCC cells HIF-2a reporter, luciferase luminescence, overnight; inhibition, % at 18.8 µM;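 active = inhibition of the luminescence signal of 40% or more relative to plate controls, in a single-dose primary screen at 18.75 µM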
TROY NFkB inh: blocks TROY-dependent signaling in reporter cells | actives 0.98% (n = 360,000) | AID 1347056 | Q293 LMP1-TROYcd NF-kB luciferase reporter, 4 h | inhibition, % at 10 µM;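 active = compounds whose plate-normalised and pattern-corrected inhibition of the luciferase reporter signal at the single screening dose is 50% or more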
aSyn UTR inh: 5' untranslated region of α-synuclein, MLPCN primary screen | inhibition, % (tested at 7.5 µM) | actives 0.82% (n = 300,000) | alpha-synuclein 5'UTR reporter, inhibitor activity; in the data active = inhibition above about 60%;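 also: H4 neuroglioblastoma cells stably carrying SNCA 5'UTR luciferase fusion; 0% = DMSO wells and 100% = positive control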
* marks the source's active call; other numbers are inactive results; x = not tested or not shown. Sampled rows, rich in hits. Any-hit rate of the full collection: about 3.9%.

SMILES	TWEAK-Fn14 inh	C8 TRAIL sens	HSP90 inh	HIF-2a inh	TROY NFkB inh	aSyn UTR inh
O=C(Nc1ccccc1O)C(c1ccccc1)c1ccccc1	64*	15	-6	19	25	27
NC(=O)c1ccc2c(c1)OCCO2	16	5	0	13	x	-9
Cc1c(NC(=O)/C(=C/c2cccs2)NC(=O)c2ccccc2)c(=O)n(-c2ccccc2)n1C	13	-3	2	10	2	14
COc1ccc(/C(N)=N/OC(=O)c2ccc3ccccc3c2)cc1OC	-55	96*	x	-127	-73	x
Cc1ccccc1NC(=O)Cc1nc(COC(=O)c2nccnc2N)cs1	-58	-6	x	18	2	x
O=C(CN(C1CC1)S(=O)(=O)c1ccc(S(=O)(=O)NC2CCCCC2)cc1)Nc1ccccc1	24	-2	-1	32	30	x
COc1ccccc1N(C)S(=O)(=O)c1ccc(C(=O)OCC(=O)NCCC2=CCCCC2)cc1	54*	-4	0	26	31	4
Cc1ccc(O)c(C(=O)c2cnn(C(=O)c3cccc(S(=O)(=O)N(C)C)c3)c2)c1	63*	2	x	18	40	x
COCCN1C[C@@H](CO)O[C@@H](n2cnc3c(NCCCO)ncnc32)C1	-18	5	x	14	9	x
CCOC(=O)C1=C(C)NC(C)=C(C(=O)OCC)C1c1cccc([N+](=O)[O-])c1	4	0	x	8	16	x
CCOc1ccc(CCNC(=O)COc2cc(=O)n(C)c3ccccc23)cc1OCC	-21	-5	1	3	-12	19
O=C(O)C1OC(Oc2c(-c3ccc(O)c(O)c3)oc3cc(O)cc(O)c3c2=O)C(O)C(O)C1O (configuration not stated)	x	x	-4	x	x	8
O=C(c1cnn2c(C(F)(F)F)cc(-c3ccccc3)nc12)N1CCCCC1c1cccnc1 (configuration not stated)	15	0	3	26	5	42
Cc1ccc2c(c1)C1(OCCCO1)C(=O)N2CC#N	8	-14	-5	24	10	-9
CN(C(=O)c1ccno1)c1nnc(-c2ccccn2)s1	12	-2	5	-58	-18	-32
CC[C@@H]1C/C=C\Cc2ccccc2[C@H](C(=O)C[C@@H](O)CC(C)=O)OC1=O	-3	3	x	20	14	x
CCN(CC)C(=O)Cn1cc(C(=O)C(=O)Nc2ccc3c(c2)OCO3)c2ccccc21	-23	21	x	-83	-19	x
O=C(Nc1nc2ccc(Cl)cc2s1)c1cccc(N2C(=O)CCC2=O)c1	7	38	x	-173	5	-78
CC(C)Oc1ccc(C(=O)Nc2nnc(SCC(=O)N3CCOCC3)s2)cc1	50*	98*	16*	48*	-8	98*
N#Cc1cc(NC(=O)c2ccc(Cl)cc2)ccc1Sc1ccccc1	64*	29	x	-131	50*	x
O=C(NC1CCCCC1)OC1CC2CC1[C@H]1CCCCN1C2=O (some centres not stated)	0	-1	x	-4	0	x
C#Cc1ccc([C@H]2C=C(C(=O)NCc3ccccc3)O[C@@H](OCC)[C@@H]2CCCO)cc1	-12	2	1	6	4	4
N=C1SCC(=O)N1c1ncc(Cc2cccc(Cl)c2)s1	102*	15	-4	12	67*	17
O=C(CCl)N(C/C=C/c1ccccc1)c1ccc2c(c1)OCCO2	60*	92*	3	-56	23	-81
CCNC(=S)N(Cc1cccs1)Cc1cc2cc(OCC)ccc2[nH]c1=O	76*	-9	1	21	-17	34
SMILES	TWEAK-Fn14 inh	C8 TRAIL sens	HSP90 inh	HIF-2a inh	TROY NFkB inh	aSyn UTR inh
Cc1ccc(NC(=O)c2cc(S(=O)(=O)NCC3CCCO3)ccc2F)cc1 (configuration not stated)	-17	-11	x	-20	-6	x
COc1ccc(S(=O)(=O)N(C)C[C@@H]2OCc3cnnn3CCCC(=O)N([C@H](C)CO)C[C@@H]2C)cc1	2	-4	x	7	8	x
O=C(CN1C(=O)NC2(CCCC2)C1=O)Nc1cc(Cl)ccc1Oc1ccccc1	4	-2	x	9	2	x
NC(=N\N=Cc1ccco1)/C(N)=N/N=Cc1ccco1	72*	9	x	-132	-12	x
Cc1cc(C)nc(Nc2nc(C(N)c3ccccc3)cs2)n1 (configuration not stated)	4	28	x	1	13	x
COc1ccc(C(CC(=O)N2CCOCC2)C(C)C)cc1 (configuration not stated)	80*	-4	0	9	0	3
Cc1ccc(C(=O)N/C(=C\c2ccc(-c3ccccc3[N+](=O)[O-])o2)C(=O)NCCN(C)C)cc1	16	54*	6	-10	3	-23
CC(C)CCNC(=O)C(c1ccc(O)cc1)N(Cc1cccs1)C(=O)C1COc2ccccc2O1 (configuration not stated)	55*	11	-2	-8	28	29
Clc1ccc(-c2cn3nc4c(nc3n2)CCCC4)cc1	-1	29	8	-116	14	88*
Cc1cc(NC(=O)COC(=O)C2CCN(S(=O)(=O)c3c(Cl)cccc3Cl)CC2)no1	92*	20	-1	14	x	-3
O=[N+]([O-])c1ccc(-c2cn3ccccc3n2)cc1	9	28	x	-247	-57	-148
CCNC(=S)N/N=C/c1cn(Cc2ccc(F)cc2)c2ccccc12	-1	11	2	-3	12	48
O=C(CN1CC(c2ccccc2)CC1=O)N/N=C/c1cc(Br)ccc1O (configuration not stated)	-10	52*	-6	27	-2	34
Cn1cnc2nc(Cl)nc(Cl)c21	54*	5	x	35	18	x
Cc1ccc(N2CC(C(=O)Nc3ccc4c(c3)OCCO4)CC2=O)cc1 (configuration not stated)	59*	8	7	33	50	-23
Clc1ccc2nc(-c3ccc(Br)s3)cn2c1	0	59*	11	-54	-31	-26
